Laboratory results from the supplement of paper PMC13380429.

Test system: Vero E6 infected with SARS-CoV-2
Test: inhibition of SARS-CoV-2 cytopathic effect; higher = more antiviral protection, active = above 15
Settings: 48 h

Measured: inhibition of SARS-CoV-2 cytopathic effect

NC(=O)c1ccc2[nH]ccc2c1
inactive: 1 nM -2.02% | 8.33 nM 0.22% | 100 nM 0.99% | 833.33 nM 0.03% | 10000 nM 3.72%

CSCC[C@H](NC(=O)[C@H](CC(C)C)NC(=O)CNC(=O)[C@H](Cc1ccccc1)NC(=O)[C@H](Cc1ccccc1)NC(=O)[C@H](CCC(N)=O)NC(=O)[C@H](CCC(N)=O)NC(=O)[C@@H]1CCCN1C(=O)[C@H](CCCCN)NC(=O)[C@@H]1CCCN1C(=O)[C@@H](N)CCCN=C(N)N)C(N)=O [substance-P]
inactive: 1 nM -5.5% | 8.33 nM -11.3% | 100 nM -9.37% | 833.33 nM -10.4% | 10000 nM -5.64%

CC(C)[C@]12O[C@H]1[C@@H]1O[C@]13[C@]1(O[C@H]1C[C@H]1C4=C(CC[C@@]13C)C(=O)OC4)[C@@H]2O [triptolide]
inactive: 1 nM -1.16% | 8.33 nM -2.32% | 100 nM -12.1% | 833.33 nM -9.06% | 10000 nM -8.11%

N.N.O=C([O-])C[O-].[Pt+2] [nedaplatin]
inactive: 1 nM -3.28% | 8.33 nM -2.76% | 100 nM -0.64% | 833.33 nM -1.21% | 10000 nM -2.85%

Cc1ccc(O)c([C@H](CCN(C(C)C)C(C)C)c2ccccc2)c1 [tolterodine]
inactive: 1 nM 2.11% | 8.33 nM 1.62% | 100 nM 1.96% | 833.33 nM -3.34% | 10000 nM -2.67%

CCc1ccc(C(=O)C(C)CN2CCCCC2)cc1 (stereo not given) [eperisone]
inactive: 1 nM 0.14% | 8.33 nM 2.24% | 100 nM 3.36% | 833.33 nM 4.7% | 10000 nM 2.77%
